{"source": "PubChem BioAssay AID1159580", "about": "(chemical genetic matrix, 2015)", "test": "chemical genetic growth profiling, strain panel (AID 1159580);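 note: tested at 20 µM; growth read once vehicle control cultures reached saturation at 30 °C; 1 = growth at the plate median or of vehicle wells; lower values mean less growth of the strain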", "details": "S. cerevisiae deletion strains, growth OD", "note": "Where “and” joins values, the source holds several entries; their conditions need not be identical. Equal values may be shown once. In all, about 5,500 compounds went through this assay and about 2,000 (36%) were called active. Inconclusive results (about 18%) are left out. Cut-off read from the data, not from the text of the source: active = normalized growth mostly below about 0.91 (no sharp cut-off); inconclusive = no clear call, values can overlap the other calls; inactive = mostly above about 0.92. Some of the results follow."}
{"smiles": "O=C(O[C@@H]1Cc2c(O)cc(O)cc2O[C@@H]1c1cc(O)c(=O)c2c(O)c(O)cc([C@H]3Oc4cc(O)cc(O)c4C[C@H]3OC(=O)c3cc(O)c(O)c(O)c3)c2c1)c1cc(O)c(O)c(O)c1", "values": [{"measurement": "normalized growth", "setting": "locus YAL013W, strain DEP1, stronger effect = lower value", "result": "0.633 (active)"}, {"measurement": "normalized growth", "setting": "locus YAL021C, strain ccr4, stronger effect = lower value", "result": "0.0843 (active)"}, {"measurement": "normalized growth", "setting": "locus YAL026C, strain drs2, stronger effect = lower value", "result": "0.432 (active)"}, {"measurement": "normalized growth", "setting": "locus YAL030W, strain snc1, stronger effect = lower value", "result": "0.604 (active)"}, {"measurement": "normalized growth", "setting": "locus YBL061C, strain skt5, stronger effect = lower value", "result": "0.513 (active)"}, {"measurement": "normalized growth", "setting": "locus YBR009C, strain hhf1, stronger effect = lower value", "result": "0.434 (active)"}, {"measurement": "normalized growth", "setting": "locus YBR021W, strain FUR4, stronger effect = lower value", "result": "0.986 (inactive)"}, {"measurement": "normalized growth", "setting": "locus YBR023C, strain chs3, stronger effect = lower value", "result": "0.43 (active)"}, {"measurement": "normalized growth", "setting": "locus YBR171W, strain sec66, stronger effect = lower value", "result": "0.918 (inactive)"}, {"measurement": "normalized growth", "setting": "locus YBR229C, strain ROT2, stronger effect = lower value", "result": "0.981 (inactive)"}, {"measurement": "normalized growth", "setting": "locus YBR231C, strain swc5, stronger effect = lower value", "result": "0.418 (active)"}, {"measurement": "normalized growth", "setting": "locus YBR279W, strain paf1, stronger effect = lower value", "result": "0.554 (active)"}, {"measurement": "normalized growth", "setting": "locus YCL011C, strain gbp2, stronger effect = lower value", "result": "0.509 (active)"}, {"measurement": "normalized growth", "setting": "locus YCL016C, strain dcc1, stronger effect = lower value", "result": "0.754 (active)"}, {"measurement": "normalized growth", "setting": "locus YCL029C, strain bik1, stronger effect = lower value", "result": "0.966 (inactive)"}, {"measurement": "normalized growth", "setting": "locus YCL061C, strain MRC1, stronger effect = lower value", "result": "0.724 (active)"}, {"measurement": "normalized growth", "setting": "locus YCL069W, strain vba3, stronger effect = lower value", "result": "0.776 (active)"}, {"measurement": "normalized growth", "setting": "locus YCR088W, strain abp1, stronger effect = lower value", "result": "0.892 (active)"}, {"measurement": "normalized growth", "setting": "locus YDL005C, strain med2, stronger effect = lower value", "result": "0.821 (active)"}, {"measurement": "normalized growth", "setting": "locus YDL035C, strain GPR1, stronger effect = lower value", "result": "0.658 (active)"}, {"measurement": "normalized growth", "setting": "locus YDL040C, strain nat1, stronger effect = lower value", "result": "0.868 (active)"}, {"measurement": "normalized growth", "setting": "locus YDL074C, strain BRE1, stronger effect = lower value", "result": "0.58 (active)"}, {"measurement": "normalized growth", "setting": "locus YDL101C, strain DUN1, stronger effect = lower value", "result": "0.706 (active)"}, {"measurement": "normalized growth", "setting": "locus YDL134C, strain PPH21, stronger effect = lower value", "result": "0.741 (active)"}, {"measurement": "normalized growth", "setting": "locus YDL185W, strain tfp1, stronger effect = lower value", "result": "0.995 (inactive)"}, {"measurement": "normalized growth", "setting": "locus YDL192W, strain arf1, stronger effect = lower value", "result": "0.955 (inactive)"}, {"measurement": "normalized growth", "setting": "locus YDR001C, strain nth1, stronger effect = lower value", "result": "0.962 (inactive)"}, {"measurement": "normalized growth", "setting": "locus YDR069C, strain doa4, stronger effect = lower value", "result": "0.105 (active)"}, {"measurement": "normalized growth", "setting": "locus YDR101C, strain arx1, stronger effect = lower value", "result": "1 (inactive)"}, {"measurement": "normalized growth", "setting": "locus YDR137W, strain rgp1, stronger effect = lower value", "result": "0.485 (active)"}, {"measurement": "normalized growth", "setting": "locus YDR150W, strain NUM1, stronger effect = lower value", "result": "0.851 (active)"}, {"measurement": "normalized growth", "setting": "locus YDR159W, strain sac3, stronger effect = lower value", "result": "0.735 (active)"}, {"measurement": "normalized growth", "setting": "locus YDR162C, strain NBP2, stronger effect = lower value", "result": "0.344 (active)"}, {"measurement": "normalized growth", "setting": "locus YDR195W, strain ref2", "result": "0.76 (active)"}, {"measurement": "normalized growth", "setting": "locus YDR297W, strain sur2, stronger effect = lower value", "result": "0.45 (active)"}, {"measurement": "normalized growth", "setting": "locus YDR318W, strain mcm21, stronger effect = lower value", "result": "0.981 (inactive)"}, {"measurement": "normalized growth", "setting": "locus YDR334W, strain swr1, stronger effect = lower value", "result": "0.468 (active)"}, {"measurement": "normalized growth", "setting": "locus YDR335W, strain msn5, stronger effect = lower value", "result": "0.604 (active)"}, {"measurement": "normalized growth", "setting": "locus YDR388W, stronger effect = lower value", "result": "1.01 (inactive)"}, {"measurement": "normalized growth", "setting": "locus YDR392W, strain spt3, stronger effect = lower value", "result": "0.81 (inactive)"}, {"measurement": "normalized growth", "setting": "locus YDR502C, strain sam2, stronger effect = lower value", "result": "0.866 (active)"}, {"measurement": "normalized growth", "setting": "locus YEL003W, strain gim4, stronger effect = lower value", "result": "0.527 (active)"}, {"measurement": "normalized growth", "setting": "locus YEL037C, strain rad23, stronger effect = lower value", "result": "0.686 (active)"}, {"measurement": "normalized growth", "setting": "locus YEL061C, strain CIN8 (second series), stronger effect = lower value", "result": "0.915 (inactive)"}, {"measurement": "normalized growth", "setting": "locus YEL061C, strain CIN8, stronger effect = lower value", "result": "0.817 (active)"}, {"measurement": "normalized growth", "setting": "locus YER015W, strain faa2, stronger effect = lower value", "result": "0.305 (active)"}, {"measurement": "normalized growth", "setting": "locus YER016W, strain bim1, stronger effect = lower value", "result": "0.823 (active)"}, {"measurement": "normalized growth", "setting": "locus YER110C, stronger effect = lower value", "result": "1.04 (inactive)"}, {"measurement": "normalized growth", "setting": "locus YER111C, strain swi4, stronger effect = lower value", "result": "0.692 (active)"}, {"measurement": "normalized growth", "setting": "locus YER155C, strain BEM2 (second series), stronger effect = lower value", "result": "0.836 (active)"}, {"measurement": "normalized growth", "setting": "locus YER155C, strain BEM2, stronger effect = lower value", "result": "1 (inactive)"}, {"measurement": "normalized growth", "setting": "locus YER167W, strain BCK2, stronger effect = lower value", "result": "0.896 (active)"}, {"measurement": "normalized growth", "setting": "locus YFR010W, strain ubp6, stronger effect = lower value", "result": "0.571 (active)"}, {"measurement": "normalized growth", "setting": "locus YGL078C, strain dbp3, stronger effect = lower value", "result": "1.02 (inactive)"}, {"measurement": "normalized growth", "setting": "locus YGL086W, strain mad1, stronger effect = lower value", "result": "0.893 (active)"}, {"measurement": "normalized growth", "setting": "locus YGL167C, strain pmr1, stronger effect = lower value", "result": "0.551 (active)"}, {"measurement": "normalized growth", "setting": "locus YGL173C, strain kem1, stronger effect = lower value", "result": "0.181 (active)"}, {"measurement": "normalized growth", "setting": "locus YGL227W, strain vid30, stronger effect = lower value", "result": "0.989 (inactive)"}, {"measurement": "normalized growth", "setting": "locus YGL240W, strain doc1, stronger effect = lower value", "result": "0.693 (active)"}, {"measurement": "normalized growth", "setting": "locus YGL248W, strain PDE1, stronger effect = lower value", "result": "0.681 (active)"}, {"measurement": "normalized growth", "setting": "locus YGL253W, strain hxk2, stronger effect = lower value", "result": "0.555 (active)"}, {"measurement": "normalized growth", "setting": "locus YGR078C, strain PAC10, stronger effect = lower value", "result": "0.787 (active)"}, {"measurement": "normalized growth", "setting": "locus YGR135W, strain pre9, stronger effect = lower value", "result": "0.828 (active)"}, {"measurement": "normalized growth", "setting": "locus YGR229C, strain SMI1, stronger effect = lower value", "result": "0.0949 (active)"}, {"measurement": "normalized growth", "setting": "locus YGR252W, strain gcn5, stronger effect = lower value", "result": "0.896 (inactive)"}, {"measurement": "normalized growth", "setting": "locus YHR013C, strain ard1, stronger effect = lower value", "result": "0.322 (active)"}, {"measurement": "normalized growth", "setting": "locus YHR027C, strain rpn1, stronger effect = lower value", "result": "0.186 (active)"}, {"measurement": "normalized growth", "setting": "locus YHR030C, strain SLT2, stronger effect = lower value", "result": "0.856 (active) and 1.02 (inactive)"}, {"measurement": "normalized growth", "setting": "locus YHR079C, strain IRE1 (second series), stronger effect = lower value", "result": "1.01 (inactive)"}, {"measurement": "normalized growth", "setting": "locus YHR079C, strain IRE1, stronger effect = lower value", "result": "1.04 (inactive)"}, {"measurement": "normalized growth", "setting": "locus YHR094C, strain hxt1, stronger effect = lower value", "result": "1.04 (inactive)"}, {"measurement": "normalized growth", "setting": "locus YHR129C, strain ARP1, stronger effect = lower value", "result": "0.845 (active)"}, {"measurement": "normalized growth", "setting": "locus YHR142W, strain chs7, stronger effect = lower value", "result": "0.493 (active)"}, {"measurement": "normalized growth", "setting": "locus YHR200W, strain rpn10, stronger effect = lower value", "result": "0.969 (inactive)"}, {"measurement": "normalized growth", "setting": "locus YIL066C, strain RNR3, stronger effect = lower value", "result": "0.509 (active)"}, {"measurement": "normalized growth", "setting": "locus YIL073C, strain SPO22, stronger effect = lower value", "result": "0.196 (active)"}, {"measurement": "normalized growth", "setting": "locus YIL125W, strain kgd1, stronger effect = lower value", "result": "1.04 (inactive)"}, {"measurement": "normalized growth", "setting": "locus YIR030C, strain dcg1, stronger effect = lower value", "result": "1.03 (inactive)"}, {"measurement": "normalized growth", "setting": "locus YJL092W, strain hpr5, stronger effect = lower value", "result": "0.856 (active)"}, {"measurement": "normalized growth", "setting": "locus YJL095W, strain BCK1 (second series), stronger effect = lower value", "result": "0.269 (active)"}, {"measurement": "normalized growth", "setting": "locus YJL095W, strain BCK1, stronger effect = lower value", "result": "0.59 (active) and 1.02 (inactive)"}, {"measurement": "normalized growth", "setting": "locus YJL115W, strain asf1, stronger effect = lower value", "result": "0.91 (inactive)"}, {"measurement": "normalized growth", "setting": "locus YJL129C, strain trk1, stronger effect = lower value", "result": "0.812 (active)"}, {"measurement": "normalized growth", "setting": "locus YJL134W, strain LCB3, stronger effect = lower value", "result": "0.965 (inactive)"}, {"measurement": "normalized growth", "setting": "locus YJL154C, strain vps35, stronger effect = lower value", "result": "0.842 (active)"}, {"measurement": "normalized growth", "setting": "locus YJL164C, strain tpk1, stronger effect = lower value", "result": "0.419 (active)"}, {"measurement": "normalized growth", "setting": "locus YJL166W, strain qcr8, stronger effect = lower value", "result": "0.371 (active)"}, {"measurement": "normalized growth", "setting": "locus YJL168C, strain set2, stronger effect = lower value", "result": "1.01 (inactive)"}, {"measurement": "normalized growth", "setting": "locus YJL187C, strain SWE1 (second series), stronger effect = lower value", "result": "0.512 (active)"}, {"measurement": "normalized growth", "setting": "locus YJL187C, strain SWE1, stronger effect = lower value", "result": "0.457 (active)"}, {"measurement": "normalized growth", "setting": "locus YJR043C, strain POL32, stronger effect = lower value", "result": "0.599 (active)"}, {"measurement": "normalized growth", "setting": "locus YJR066W, strain TOR1, stronger effect = lower value", "result": "0.96 (inactive)"}]}
